# SSB-PriA inh: inhibitors of Klebsiella pneumoniae PriA binding to SSB C-terminal tail, primary screen, biochemical, AlphaScreen. 430,000 tested, 0.6% active. PriA–SSB C-terminal tail interaction (Klebsiella pneumoniae). AlphaScreen SSBct-PriA binding, biotinylated peptide. inhibition, % at 33 µM; in the data active = inhibition mostly above about 37%, no sharp cut-off; inactive = mostly below about 20%;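 also: plate controls were negative control peptide for no effect and reference peptide for full effect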
# MazF activator: activators of E. coli MazEF toxin-antitoxin RNase, primary screen, biochemical, fluorescence, uHTS | FAM/BHQ RNA-DNA oligo cleavage fluorescence, 5 h | activation, % at 20 µM | 350,000 tested, 0.32% active | AID 504720, 2011; in the data active = activation above about 50%
# Target sequence (P0AE70 whole entry, looked up): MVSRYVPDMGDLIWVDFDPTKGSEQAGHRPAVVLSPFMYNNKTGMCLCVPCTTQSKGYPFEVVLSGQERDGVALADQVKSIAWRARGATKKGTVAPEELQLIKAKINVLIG
# BJeLR lethal: MLPCN primary cell-based screen for lethality selective to Ras in HRASV12 cells | inhibition, % (concentration not given with the values) | AID 1554, 2009 | 300,000 tested, 0.17% active | BJeLR (HRASV12) viability, CellTiter-Glo ATP luminescence, 48 h; in the data active = inhibition above about 50%
# Sa ugtP lethal: growth inhibition of ugtP-null S. aureus, primary screen, RN4220 ugtP deletion, OD600. growth inhibition, % (no concentration beside the values). 330,000 tested, 0.54% active. 16 h; in the data active = growth inhibition above about 68%;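 also: plate controls were untreated wells for no effect and antibiotic for full effect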
# Sa RN4220 lethal: growth inhibition of S. aureus RN4220, primary screen, OD600; 16 h; inhibition, % (concentration not given with the values); 330,000 tested, 0.33% active; AID 1259311, 2017; in the data active = inhibition above about 85%;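 also: plate controls were untreated cells for no effect and reference antibiotic for full effect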
# Numbers without * were called inactive; / = no result shown; + = active, no number; ! = a repeat was not active. The list is not random: actives were taken first. Their share in the collection is about 1.2%.
SMILES,SSB-PriA inh,MazF activator,BJeLR lethal,Sa ugtP lethal,Sa RN4220 lethal
COc1ccc(-c2nc3c4c(ncn3n2)-c2ccccc2CC42CCCC2)cc1,-12,3,4,/,/
CC(=NNc1nc2ccccc2[nH]1)c1ccc2c(c1)OCCO2,42*,/,/,-2,3
COc1ccc(-n2c(-c3ccc(Br)cc3)c[n+]3c2CCc2ccccc2-3)cc1,-13,17,7,-13,0
CCCN(CCC)c1ccc(C(=S)N2CCOCC2)cc1,37*,/,/,/,/
Cc1ccc(C(=O)N/C(=C\c2ccco2)C(=O)NCCCN2CCOCC2)cc1C,-3,7,4,6,1
CCN1CCc2c(sc(NC(=S)NC(=O)c3ccccc3)c2C#N)C1,11,62*,-5,17,4
CCCN1CCCc2cc(CCNS(=O)(=O)c3ccccc3Br)ccc21,+!,/,/,/,/
Cc1cc(C)c(NC(=O)CNC(=O)c2ccccc2SCC(=O)N2CCCC2)c(C)c1,2,4,/,5,-6
CCCCCCCCSCc1ccc(O)c2ncccc12,73*,/,/,/,/
CC(=NNC(=O)c1cccc2ccccc12)c1ccccn1,66*,/,/,7,22
COc1ccc(CCC(=O)N2CCS[C@H](c3ccco3)CC2)cc1,6,/,/,/,/
CCOC(=O)Cc1csc(NC(=O)CSc2nnc(-c3ccncc3)o2)n1,5,-2,-1,1,1
CC1(C(=O)N2CC3(CC(c4cccc(NC(=O)COc5ccc(Cl)cc5)c4)=NO3)CC2C(N)=O)CC1 (stereo unspecified),/,/,/,2,9
CC(C)c1ccc2c(c1)CC[C@H]1[C@](C)(CN)CCC[C@]21C,10,3,/,/,/
COc1ccc(CN(CCC(c2ccccc2)c2ccc(OC(C)C)cc2)C(=O)CCl)cc1OC (stereo unspecified),1,-3,68*,64,56
Cc1ccc(CN2CC(=O)N3C4c5cc(C)ccc5OCC4C(c4ccccc4)[C@]3(C)C2=O)cc1 (stereo partly specified),/,/,/,8,0
CCN1C(c2ccccc2)C(C)C(=O)C(C)C1c1ccccc1 (stereo unspecified),1,-1,-1,91*,-13
COc1nc(Nc2nc3ccccc3c(=O)[nH]2)nc2ccc(C)cc12,-5,33,41,100*,100*
O=C(c1cc([N+](=O)[O-])ccc1Cl)N1c2ccccc2Sc2ccccc21,62*,-8,-40,8,-1
Cc1nn(-c2ccccc2)c2c1C1(C(=O)Nc3ccccc31)C(C#N)=C(N)O2 (stereo unspecified),2,/,/,/,/
O=C(CCS(=O)(=O)c1ccc(Cl)cc1)Nc1nnc(Cc2ccc3c(c2)OCO3)o1,-17,/,/,/,/
CCc1ccccc1NC(=O)C1CCCN1S(=O)(=O)c1ccc2c(c1)n(C)c(=O)c(=O)n2C (stereo unspecified),-6,9,10,2,5
Cn1c2c(c(=O)n(C)c1=O)[C@@]1(C(=O)Nc3ccccc31)C(C#N)=C(N)O2,-1,3,4,29,87*
CC(=O)c1c(C)[nH]c(C(=O)OCC(=O)c2c(N)n(CC(C)C)c(=O)n(C)c2=O)c1C,20,2,/,-2,4
O=C(Nc1cc(F)cc(F)c1)c1ccc(NCCc2ccccc2)c([N+](=O)[O-])c1,-8,552*,-5,/,/
SMILES,SSB-PriA inh,MazF activator,BJeLR lethal,Sa ugtP lethal,Sa RN4220 lethal
O=C(c1cc2cc([N+](=O)[O-])ccc2oc1=O)n1cccn1,56*,4,6,9,1
C/C(C=NNC(=O)c1cc(-c2ccc(C)s2)[nH]n1)=C\c1ccccc1,-18,/,/,1,7
Clc1ccc(-c2cnnc(-c3ccccn3)n2)cc1,58*,7,/,-14,7
COC(=O)Nc1ccc(C)c(NC(=O)OC)c1,-1,3,-2,0,1
CC1CCN(S(=O)(=O)c2ccc3c(c2)oc(=O)n3CC(=O)N2c3ccccc3CC2C)CC1 (stereo unspecified),98*,-16,-2,3,6
C=CCn1cc(/C=C/c2cc[n+](C)cc2)c2ccccc21,-8,70*,7,12,4
CCCCCCn1ccc(=N)cc1,-6,5,12,2,3
CCOc1ccc(CC(=O)Nc2nc(-c3ccccn3)cs2)cc1,58*,/,/,/,/
CCCn1nc(C(=O)Nc2nc(-c3ccccn3)cs2)c2ccccc2c1=O,-9,10,/,4,23
CC1N(C)c2cccc3cccc(c23)N1C,45*,-9,-11,-5,1
CC1OC(OC2C(O)C(OCCc3ccc(O)c(O)c3)OC(CO)C2OC(=O)C=Cc2ccc(O)c(O)c2)C(O)C(O)C1O (stereo unspecified),/,/,/,10,7
Oc1nc(Nc2cccc(Cl)c2)sc1/C=C1\C=Nc2ccccc21,-8,2,-8,100*,100*
O=C1C2C3C=CC(C3)C2C(=O)N1c1ccc(S(=O)(=O)c2ccc(N3C(=O)C4C5C=CC(C5)C4C3=O)cc2)cc1 (stereo unspecified),-18,/,/,/,/
COc1ccc2c(c1)S/C(=C\C(=O)c1ccncc1)N2C,-10,141*,-4,/,/
O=[N+]([O-])c1ccccc1NC1CCN(Cc2ccccc2)CC1,25,-5,-11,8,0
Oc1ccc(CSCc2ccccc2)c2cccnc12,10,/,/,/,/
CCCCCCCCCCCCCCCC[n+]1cccc2ccccc21,16,-2,/,97*,99*
Cc1ccc(S(=O)(=O)NCCc2ccc3c(c2)CCCN3C)cc1Cl,38*,/,/,/,/
COc1ccc(C=NNc2cc(N3CCCC3)nc(N3CCCC3)n2)cc1,49*,/,/,-14,4
COC(=O)C(O)(c1ccc(NC(=S)NC(=O)c2ccc(Cl)cc2Cl)c(C)c1)C(F)(F)F (stereo unspecified),16,6,1,31,27
Cn1c(=O)c2cc(S(=O)(=O)NCCC(=O)Nc3ccc(Cl)cc3)ccc2n(C)c1=O,-8,6,4,1,1
O=[N+]([O-])c1ccccc1N/N=C\c1ccccc1Cl,/,6,72*,/,/
CN(C)c1ccc(-c2cc(O)c3ncccc3c2)cc1,43,4,/,/,/
CCCN1CCCc2cc(CCNC(=O)c3ccccc3OCC)ccc21,74*,/,/,/,/
COc1cnc(-c2ccccn2)nc1Sc1ccccc1,22,5,-3,7,8
SMILES,SSB-PriA inh,MazF activator,BJeLR lethal,Sa ugtP lethal,Sa RN4220 lethal
Cc1ccc(NC(=O)NNC(=O)COc2ccc([N+](=O)[O-])cc2)cc1C,40*,-15,-10,4,2
O=C(O)c1cccc(Cn2c(Cl)c(C=NNc3ccccc3)sc2=O)c1,15,/,/,97*,94*
O=C(NCc1ccc(F)cc1)C(=O)Nc1cccc(N2CCCC2=O)c1,-20,/,/,/,/
Cc1cc(/C=C2\C(=O)NC(=O)N(c3cccc(Br)c3)C2=O)c(C)n1C,-18,230*,8,0,-2
O=[N+]([O-])c1ccc2c(c1)C(=NO)c1ccccc1-2,8,/,/,97*,13
CC(C)(C)c1ccc(C(=O)CC(=O)c2cc(Cl)ccc2O)cc1,-12,3,3,98*,100*

# Bioassay records as filed in PubChem.
